Growth inhibition data for 17 compounds are collected here from PubChem BioAssay (NCI).

Compounds without any hit were thinned out: in the full panel of roughly 79,000, 15% have a hit. Values without a mark were called inactive. Activity calls are given as the source filed them. No stated cut-off is given here; in the data, active means growth inhibition above about 70%; inactive means the rest.

The experiment can be described thus: NCI Yeast Anticancer Drug Screen. Data for the mec2-1 strain (AID 157). The following applies: S. cerevisiae mec2-1 strain, at 100.0 µM, hits give high values. Put shortly: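 Readout is yeast growth inhibition, normalised to vehicle-treated controls, in the mec2-1 strain exposed to compound.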
With `CNC(=O)OCc1c(COC(=O)NC)c(C)n(-c2ccc(Cl)c(Cl)c2)c1C`, the growth inhibition was 99% (active). For the compound `COc1ccc2nc(N/N=C/c3sccc3C)cc(C)c2c1`, the growth inhibition is 95% (active). For the compound `O=C(O)/C=C\C(=O)NNc1ccc(Br)cc1`, the growth inhibition was 99% (active). The value for `S=c1[nH]nc(Cc2ccccc2)c(=S)[nH]1` was 96% (active). As for `CCN(CC)CCSc1c2ccccc2nc2cc(NCC(=O)Nc3ccccc3-c3ccccc3NC(=O)CNc3ccc4c(SCCN(CC)CC)c5ccccc5nc4c3)ccc12`, the growth inhibition is 97% (active). For the compound `Cc1ccc(N(C=O)c2c([N+](=O)[O-])cc([N+](=O)[O-])c3c2=[N+]([O-])CN=3)cc1`, the growth inhibition was 98% (active).

On to `COc1ccc(C(=O)OCCc2ccccc2)cc1`, for which the growth inhibition is -5%.

Turning to `COc1ccc(C(=O)NCCN(C)C)c2nc3ccccc3cc12`, the growth inhibition is 80% (active). Take `NCC(O)CSCc1ccc(Cl)cc1` (configuration not stated): the growth inhibition was 3%. For the compound `CN(C)/N=N/c1nc[nH]c1C(N)=O`, the growth inhibition was 98% (active). The value for `O=c1[nH]c(=O)n(CCCO)cc1F` was -23%; that for `COc1ccc(/C(=N/O)c2ccccc2C2=Nc3ccccc3C(NCc3ccccc3)O2)cc1C` (configuration not stated) was 96% (active). As for `CCCC(=O)OC(OC(=O)CCC)c1ccc([N+](=O)[O-])o1`, the growth inhibition was 20%. As to `O=C(/C(=C/c1ccccc1)CBr)c1ccccc1`, the growth inhibition was 99% (active).

Turning to `O=C(Cc1ccccc1F)NC1=C(Cl)C(=O)c2ccccc2C1=O`, the growth inhibition is 69%. For `Cc1cccc(N2CCN(C(=O)/C(=C/c3ccccc3)NC(=O)c3ccccc3)CC2)c1`, the growth inhibition is 43%. `c1cc(Nc2ccc3c(c2)OCO3)c2cc(C3CCCCC3)ccc2n1`: the growth inhibition is 72% (active).
